# Measured values: PubChem BioAssay (NCI)
# The panel holds about 83,000 compounds, 20% with a hit somewhere; the sample as a whole holds those more often.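 Step 1: grow cells in 96-well plates. Step 2: add test compound at a single concentration. Step 3: incubate 48 h. Step 4: record percent growth.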 Calls of active or inactive are those of the source. How the source made its calls: active means growth percent below 10; inactive means the rest.
# System: HL-60(TB) leukemia
# Assay: NCI-60 one-dose screen, 48 h (100 = growth as untreated, 0 = no growth, -100 = all killed)
# Conditions: 10 µM unless noted
row,Compound,growth
1,CN1CCCCC1CCN1c2ccccc2Sc2ccc(Cl)cc21 (centres undefined),42.1% (inactive)
2,N=C(N)c1nn(C2OC(CO)C(O)C2O)c2nc[nH]c(=O)c12 (centres undefined),-25.2% (active)
3,ClC1=C2NC=NC2n2c(nnc2-c2ccc(Cl)cc2)N1 (centres undefined),118% (inactive)
4,c1cc(OCCN2CCCCC2)ccc1CNc1ccc2nc(CCC3CCCCC3)[nH]c2c1,-31.6% (active)
5,COC(=O)c1c[nH]c2cc(OC(C)C)c(OC(C)C)cc2c1=O,106% (inactive)
6,Nc1ncnc2c1ncn2C1(CO)OCC(O)C(O)C1O (centres undefined),95.9% (inactive)
7,C=C[C@@H]1C[C@@H]2Cc3ccccc3N1O2,-12.8% (active)
8,O=C(O)c1ccccc1Cc1ccc2c(c1)CCCC2,130% (inactive)
9,COc1cc(/C=C2\CN(C)C/C(=C\c3cc(CN4CCCC4)c(O)c(OC)c3)C2=O)cc(CN2CCCC2)c1O,43.3% (inactive)
10,COc1ccc(S(=O)(=O)NCCCNc2nccc(-c3c(-c4ccc(F)cc4)nc4sccn34)n2)cc1,70.4% (inactive)
11,CN(C)CCOc1cccc(NC2=C(Cl)C(=O)C(Nc3cccc(OCCN(C)C)c3)=C(Cl)C2=O)c1,-51% (active)
12,C[C@H](NC(=O)[C@@H]1CSSC[C@@H](NC(=O)Cc2nc3ccccc3cc2O)C(=O)NCC(=O)N1C)c1ccccc1,32.1% (inactive)
13,C=C(C)[C@@H]1C[C@H](O)Cc2cc(F)ccc2N1,-20.3% (active)
14,O=c1[nH]c(-c2cccc(F)c2)cc2cc(F)ccc12,-24.6% (active)
15,CCCCCc1cc[n+](CC(=O)c2ccc([N+](=O)[O-])cc2)cc1,102% (inactive)
16,CCOC(=O)/C(=C\c1ccccc1Cl)P(=O)(OCC)OCC,10.8% (inactive)
17,Cc1cc2nc3c4cc([N+](=O)[O-])ccc4n(CCN(C)C)c3nc2cc1C,-4.06% (active)
18,C/C(=C\c1ccccc1)C(O)C(=O)c1nc2ccc([N+](=O)[O-])cc2[nH]c1=O (centres undefined),83% (inactive)
19,CC(=O)/C(C)=N\OC(=O)Nc1ccccc1,102% (inactive)
20,COc1cc2nc(-c3ccc(Cl)cc3)cc(OCCCN3CCOCC3)c2cc1OC,27% (inactive)

row,Compound,growth
1,N#CSCc1ccc(CSC#N)c(Cl)c1,23% (inactive)
2,Oc1ccc(Nc2nccc(-c3ccc4ccccc4c3)n2)cc1,7.93% (active)
3,COCCCOc1cc(C[C@@H](C[C@H](N)[C@@H](O)C[C@H](C(=O)NCC(C)(C)C(N)=O)C(C)C)C(C)C)ccc1OC,111% (inactive)
4,O=C(C[P+](c1ccccc1)(c1ccccc1)c1ccccc1)c1ccccc1,93.1% (inactive)
5,O=[N+]([O-])c1ccccc1NCSc1ccc(Cl)cc1,65.7% (inactive)
6,Oc1c(Cl)cc(Cl)c2ccc(Cn3cc(-c4cccc(C(F)(F)F)c4)nn3)nc12,-18.9% (active)
7,O=C(Nc1ncc(Cc2cc(C(F)(F)F)ccc2Cl)s1)c1cccs1,30.6% (inactive)
8,COc1ccc(C(c2cc(OC)c(OC)c(OC)c2)N2CCCCC2)cc1 (centres undefined),4.36% (active)
9,CCCCCCCCCCCCCCCCCC1OCC(COC(=O)O[C@]2(CC)C(=O)OCc3c2cc2n(c3=O)Cc3cc4ccccc4nc3-2)O1 (some centres undefined),102% (inactive)
10,COc1ccc(-c2cc(-c3ccccc3)nc(SCCCCCC(=O)NO)n2)cc1,-26.2% (active)
11,NS(=O)(=O)c1ccc(C(=O)NN2C(=O)c3c(Br)c(Br)c(Br)c(Br)c3C2=O)cc1,103% (inactive)
12,Cn1nc(N)c2cc([C@@H]3Nc4ccc5[nH]ncc5c4[C@H]4C5CCC(C5)[C@@H]34)ccc21 (some centres undefined),-16.6% (active)
13,c1cn2cc(-c3ccc4ncn(C5CCCCC5)c4c3)nc(-c3ccc4c(c3)ncn4C3CCCCC3)c2n1,-42.2% (active)
14,O=C(NCCNc1nccc(-c2c(-c3cccc(O)c3)nc3sccn23)n1)c1cc(N2CCOCC2)cc(C(F)(F)F)c1,102% (inactive)
15,Cc1ccc(NC(=S)/N=c2/n(-c3ccccc3)nc3n2CCN3C2=NCCN2)cc1,156% (inactive)
16,O=C(Nc1cccc(Cl)c1)Nc1cc2ncncc2cc1OCc1cccc(F)c1,7.49% (active)
17,CCCCc1ccc(N=Nc2ccc(OCC[N+](C)(C)C)cc2)cc1,25.2% (inactive)
18,O=[N+]([O-])c1ccc(NC(=S)N/N=C/c2cc3ccccc3n3nnnc23)cc1,27.4% (inactive)
19,Cc1noc(C)c1-c1ccc2nc(NC(=O)[C@H]3CCN(C#N)C3)cn2c1,95.9% (inactive)
